Assay outcomes as filed in PubChem BioAssay.
Arbovirus inh = arbovirus infection inhibition | arbovirus infection cell-based antiviral screen | hit rate 0.37% among 200,000 | inhibition, % at 10 µM; in the data active = inhibition above about 30%
KCC2 mod = modulates chloride dependent transport by human KCC2. Q9H2X9. KCC2 cells, thallium flux FluoZin-2 fluorescence. B-score of Tl+ flux slope (higher = more flux/activation; lower = inhibition) at 10 µM. hit rate 2.2% among 190,000;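 active = thallium flux slope and its plate-corrected score both differing from the plate sample mean at a set confidence after two filtering rounds, in either direction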;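 note: slope of fluorescence scaled to starting intensity during 10 to 20 s after thallium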
Target sequence (Q9H2X9 whole entry, looked up): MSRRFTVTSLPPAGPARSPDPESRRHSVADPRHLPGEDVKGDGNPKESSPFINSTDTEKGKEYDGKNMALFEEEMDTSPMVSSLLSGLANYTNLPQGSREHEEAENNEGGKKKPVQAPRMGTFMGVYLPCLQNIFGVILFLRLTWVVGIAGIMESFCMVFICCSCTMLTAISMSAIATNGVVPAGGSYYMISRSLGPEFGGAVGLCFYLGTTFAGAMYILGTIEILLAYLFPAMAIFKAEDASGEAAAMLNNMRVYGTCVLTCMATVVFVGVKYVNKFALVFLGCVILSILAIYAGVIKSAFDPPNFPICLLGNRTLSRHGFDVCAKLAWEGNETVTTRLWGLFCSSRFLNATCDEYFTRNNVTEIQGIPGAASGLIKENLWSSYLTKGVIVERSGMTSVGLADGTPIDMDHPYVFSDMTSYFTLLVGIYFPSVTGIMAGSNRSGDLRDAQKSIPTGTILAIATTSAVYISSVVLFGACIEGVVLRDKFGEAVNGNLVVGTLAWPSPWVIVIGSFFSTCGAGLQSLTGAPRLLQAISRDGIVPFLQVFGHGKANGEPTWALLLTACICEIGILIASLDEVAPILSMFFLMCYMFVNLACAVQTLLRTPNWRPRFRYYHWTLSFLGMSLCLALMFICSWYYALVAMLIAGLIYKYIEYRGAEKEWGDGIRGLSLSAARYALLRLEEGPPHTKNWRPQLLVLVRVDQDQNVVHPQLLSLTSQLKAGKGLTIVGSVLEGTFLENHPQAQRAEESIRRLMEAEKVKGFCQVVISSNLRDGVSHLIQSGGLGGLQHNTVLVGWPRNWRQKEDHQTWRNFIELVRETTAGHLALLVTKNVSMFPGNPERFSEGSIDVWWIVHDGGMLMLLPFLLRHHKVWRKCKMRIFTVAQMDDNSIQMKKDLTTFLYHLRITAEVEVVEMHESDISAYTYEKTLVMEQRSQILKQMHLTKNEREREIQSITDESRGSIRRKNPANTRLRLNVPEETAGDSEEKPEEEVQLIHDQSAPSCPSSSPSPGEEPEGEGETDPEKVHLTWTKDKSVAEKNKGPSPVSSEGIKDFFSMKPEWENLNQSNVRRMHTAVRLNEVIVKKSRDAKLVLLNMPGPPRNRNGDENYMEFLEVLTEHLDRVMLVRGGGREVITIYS
ROMK mod = human ROMK K+ channel modulation, primary screen; Tet-inducible ROMK, thallium flux fluorescence; actives lie on both sides; P48048; hit rate 2% among 130,000; B-score at 10 µM;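 active = signal ratio slope over the read window, or its plate-corrected B-score, at least 3 SD from the plate mean, either direction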;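 note: B-score of the F/F0 ratio slope over 7 to 12 s after thallium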
Measles CPE = protection of cells from measles virus; AID 841; protection (pct of control), % at 4 µM; hit rate 1.5% among 140,000; Measles virus-infected cells, CPE protection, absorbance; in the data active = protection mostly above about 24%, no sharp cut-off; inactive = mostly below about 26%
HSV replic up = HSV replication enhancement; HSV replication augmentation in cells, fold increase; maximum fold increase; hit rate 0.005% among 220,000; in the data active = maximum fold increase above about 1.5; inconclusive = no clear call, values can overlap the other calls; tested in PC3 cells
KCC2 secondary = KCC2 (human) modulation, secondary assay; shares compounds with KCC2 mod; normalised thallium flux (F/F0 slope) at 10 µM; hit rate 15% among 3,700; HEK293-KCC2, thallium flux, FluoZin2 fluorescence; hits give high values;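 active = thallium flux slope above the same plate's solvent-only control mean plus 3 SD; inconclusive = the two replicate wells disagree; inactive = no significant difference from solvent-only control wells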
KCC2 bumet counter = thallium flux persisting under bumetanide in KCC2 cells, counter-screen secondary assay | hit rate 49% among 3,700 | HEK293-KCC2 + bumetanide/ouabain, thallium flux FluoZin2; hits give high values | normalized thallium flux at 10 µM | shares compounds with KCC2 mod;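 active = thallium entry rate above the same plate's blocked-transporter control wells by more than 3 SD; inconclusive = the two repeat wells disagree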;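 note: raw slope of fluorescence over initial fluorescence between 10 and 20 s after thallium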
KCC2 secondary2 = KCC2 (human) modulation, second secondary assay; shares compounds with KCC2 mod; HEK293-KCC2, thallium flux FluoZin2 fluorescence; actives lie on both sides; F/F0 rise rate, 10–20 s post-thallium; hit rate 23% among 3,700; normalized thallium flux at 10 µM;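 active = thallium flux slope more than 3 SD above or below the plate's solvent-only control mean, mostly below; inconclusive = the two repeat wells disagreed; inactive = no significant shift from solvent-only controls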
HEK293 Tl flux = parental HEK flux effect, counter-screen. thallium flux rate (normalised fluorescence) at 10 µM. HEK293 parental cells, thallium flux FluoZin2, ouabain; baseline-ratio fluorescence slope, 10–20 s after thallium. shares compounds with KCC2 mod. hit rate 46% among 3,700;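 active = thallium flux rate significantly above the same plate's solvent-only control wells, beyond their mean plus 3 SD; inconclusive = the two replicate wells gave conflicting results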
KCC2 retest ouab = confirmation of human KCC2 modulators with ouabain; shares compounds with KCC2 mod; HEK293-KCC2, thallium flux FluoZin2 fluorescence; bidirectional: low = inhibitor, high = activator; raw Tl+ flux slope (below DMSO = inhibition, above = activation) at 10 µM; hit rate 48% among 3,700; AID 1717;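 active = thallium flux slope beyond 3 SD from same-plate DMSO control mean in most replicates, usually higher, sometimes lower; inconclusive = repeat tests gave conflicting results; inactive = no significant difference from controls in most replicates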;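 note: slope of initial-normalized fluorescence between seconds 10 and 20 after thallium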
HEK counter2 = acts in parental HEK cells, second KCC2 counter-screen; shares compounds with KCC2 mod; HEK293 parental, thallium flux FluoZin-2 fluorescence slope; thallium flux slope at 10 µM; hit rate 33% among 3,700; AID 1718;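 active = thallium flux slope above the same plate's solvent-control mean plus 3 SD in both duplicate wells; inconclusive = duplicate wells that disagreed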;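 note: run without ouabain in cells lacking the KCC2 cotransporter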
A number is an active result; 0 = inactive; ? = inconclusive; - = not tested or not shown. Compounds with a hit are over-represented: about 4% of the library has one in this group of screens.

SMILES	Arbovirus inh	KCC2 mod	ROMK mod	Measles CPE	HSV replic up	KCC2 secondary	KCC2 bumet counter	KCC2 secondary2	HEK293 Tl flux	KCC2 retest ouab	HEK counter2
O=C1CC(c2ccccc2F)C2=C(COC2=O)N1 (stereo unspecified)	0	0	0	-	0	-	-	-	-	-	-
Cc1ccc(OCCCn2c(=O)sc3ccccc32)cc1	0	5.8	-	0	0	0	0	0	0	0	?
CC(=O)NCCc1nc2ccccc2n1CCOc1cccc(C)c1	-	0	0	-	0	-	-	-	-	-	-
Cc1cccc(/N=C/c2c(C)[nH]n(-c3ccccc3)c2=O)n1	-	18	-	-	0	0	0.032	0	0.012	?	?
CN1C(=O)/C(=C/c2cc3c(cc2Br)OCO3)NC1=S	0	7.1	0	-	0	?	0.023	0	0.013	0.031	0
CCOC(=O)Cc1csc(NC(=S)NC(=O)c2cccc([N+](=O)[O-])c2)n1	0	9.62	0	0	0	0.0139	0.034	0	0.0137	0.0343	0
COc1cc(NC(=O)CSc2nc(C)c(C)c(C)n2)cc(OC)c1	0	0	0	-	0	-	-	-	-	-	-
Clc1cccc(CSc2nnc(-c3ccccn3)n2Cc2ccco2)c1	0	-	0	0	0	-	-	-	-	-	-
O=C(OCn1ncc(Cl)c(Cl)c1=O)c1ccc(F)cc1	0	-4.11	-	0	0	0	?	0.0256	0	?	0
O=C(Cn1c(=O)sc2ccccc21)Nc1ccccc1	0	6.7	0	0	0	0	0	0	0	0	0
O=C(NC(=S)Nc1ccccc1N1CCCC1)c1cccs1	-	79	-	-	0	0.029	0.14	?	?	0.087	0.037
Cn1ncc(Br)c1N1C(=O)CCC1=O	-	0	-	-	0	-	-	-	-	-	-
CCOC(=O)Cc1csc(NC(=S)NC(=O)CC(C)C)n1	0	8.79	0	0	0	?	0.0403	0	0.0139	0.0358	0.0111
O=C(Nc1nc(-c2ccccc2)cs1)c1ccco1	-	0	-	-	0	-	-	-	-	-	-
CC(C)OCCCNC(=O)c1cc2c(s1)CS(=O)(=O)C2	0	-	0	0	0	0	0	0	0	0	0
Cc1nn(-c2ccccc2)c(N)c1N=Nc1ccccc1	0	0	-	0	0	-	-	-	-	-	-
CCCc1c(C(=O)NNc2cc(C(F)(F)F)ccc2Cl)cnn1-c1ccccc1	-	0	-	-	0	-	-	-	-	-	-
CC(/C=C/c1ccccc1F)=N\NC(=O)c1cccc(F)c1	0	-	0	-	0	0	0.046	0.042	0.026	0.041	0.028
CCC(c1nnnn1Cc1ccccc1)N1CCN(c2ccccc2)CC1 (stereo unspecified)	0	-3.9	0	-	0	0	0	?	0	0.015	0
S=c1[nH]nc(Cc2cccc3ccccc23)o1	0	-8.04	0	0	0	0	0	0.0153	0	?	0
O=C(c1nn2c(C(F)(F)F)cc(-c3ccco3)nc2c1Br)N1CCCc2ccccc21	0	-	0	0	0	?	0	0.025	0	?	0
COc1ccc(CN2CCN(C(=O)C3CCC(CNS(=O)(=O)c4ccc(C)cc4)CC3)CC2)c(OC)c1OC (stereo unspecified)	0	0	0	-	0	-	-	-	-	-	-
Cc1cccnc1Nc1nc(-c2ccc(O)cc2)cs1	0	-	0	0	0	0	0	0	0	0	?
O=C(O)/C(=C\c1cccc(F)c1)c1ccc(S(=O)(=O)N2CCCCC2)s1	0	-5.6	-	0	0	0	0	0	0	0.014	0
Cc1nc(C(=O)NNC(=O)c2ccccc2)c(C(F)(F)F)o1	-	4.2	-	-	0	0	0.0065	?	0.0087	0	0
SMILES	Arbovirus inh	KCC2 mod	ROMK mod	Measles CPE	HSV replic up	KCC2 secondary	KCC2 bumet counter	KCC2 secondary2	HEK293 Tl flux	KCC2 retest ouab	HEK counter2
Cc1c(NC2=C(Cl)C(=O)N(c3ccccc3Cl)C2=O)c(=O)n(-c2ccccc2)n1C	0	0	0	0	0	-	-	-	-	-	-
CCCCNC(=O)CSc1nc2ccc(N3CCOCC3)cc2c(=O)n1CCc1ccccc1	0	0	-	0	0	-	-	-	-	-	-
O=C(NC1CCCC1)C1CCN(C(=O)c2ccc(-c3ccccc3)cc2)CC1	0	-	-	-	0	-	-	-	-	-	-
COc1ccc(Nc2nnc(SCc3cc(=O)n4ccsc4n3)s2)cc1	0	-5.2	-	0	0	0	0	0.03	0	0.017	0
Cc1noc(C(F)(F)F)c1C(=O)NNC(=O)c1ccccc1	-	0	-	-	0	-	-	-	-	-	-
COc1ccc(N2CCN(C(=O)CN(C)S(=O)(=O)c3cc(C)ccc3OC)CC2)cc1	0	0	0	-	0	-	-	-	-	-	-
CCc1nc2c(c(=O)[nH]1)C1(CCCC1)Cc1ccccc1-2	0	-	0	0	0	0	0	0	0	0	0
CCN(CC)CCNC(=O)c1cc2cc(Br)ccc2s1	0	0	0	-	0	-	-	-	-	-	-
CCCCn1c(=N)n(CC(=O)c2ccco2)c2ccccc21	0	0	-	0	0	-	-	-	-	-	-
Cn1c(Cc2c[nH]c3ccccc23)n[nH]c1=S	0	-	0	0	0	0	0	0	?	?	0
O=C(COC(=O)c1cc[n+]([O-])cc1)NCc1ccccc1Cl	0	0	0	-	0	-	-	-	-	-	-
O=c1c(Cc2ccc(F)cc2)c(O)ccn1CCCN1CCOCC1	0	0	0	-	0	-	-	-	-	-	-
O=C(COC(=O)c1ccc(S(=O)(=O)NCc2ccco2)cc1)Nc1ccc(Cl)cn1	0	0	0	-	0	-	-	-	-	-	-
CC1=C(C(=O)N(C)C)C(c2ccc(N3CCOCC3)cc2)NC(=O)N1 (stereo unspecified)	0	0	0	-	0	-	-	-	-	-	-
CCOc1ccc(Nc2nc(NCCN3CCOCC3)nc(OC)n2)cc1	0	-	0	0	0	0	?	0	0	0	0
Cc1cnc(NC(=O)c2ccc(OCC3CCCO3)cc2)s1 (stereo unspecified)	0	0	0	-	0	-	-	-	-	-	-
CCOc1ccc(NC(=O)CSc2nc3ccccc3c(=O)n2CCCC(=O)NCCCN2CCCC2=O)cc1	0	0	0	-	0	-	-	-	-	-	-
Cc1cc(=O)n2cccc(O)c2n1	0	0	0	-	0	-	-	-	-	-	-
CC(=O)NNC(=O)c1sc(=S)n2c1[nH]c(=O)c1sccc12	0	8.2	0	-	0	0	0.01	0	0.012	?	0.012
Cc1ccnc2nc(C(=O)Nc3ccc(S(=O)(=O)N4CCCC4)cc3)nn12	-	-	-	-	0	-	-	-	-	-	-
COC(=O)c1cc(OC)c(OC)cc1NC(=S)N1CCCCC1	0	-3.87	-	0	0	0	0	0	0	0	0
CCOc1cc(C(=S)N2CCCC2)ccc1OC(=O)Cc1ccc(F)cc1	0	0	0	-	0	-	-	-	-	-	-
